Consider 40 sequences from the supplement of paper PMC6555819.

The subject of the assay is LXRb homodimer (NR concentration 270 nM). Briefly: PBM binding z-score (relative to random genomic background probes); higher = stronger binding; sequences stand for … in GC…GCGATTGACAGCGTAGAATGAAGG
In outline: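 For binding z-scores, the reference was random background probes on custom Agilent 4×180K protein-binding microarrays. These arrays were incubated 1 h with ligand-free nuclear receptor dimers in PBS pH 7.4, 2% milk, 0.02% Triton X-100, 1 mM DTT, 0.2 mg/mL BSA and 0.4 mg/ml salmon testes DNA. Fluorescence was scanned after antibody detection of each partner (one per run) and regression-normalized.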
Take CCTAGTGGGCCATTCAGAGGTCATTGATCATATG: the PBM binding z-score stood at 0.202.
As to TAGCCTAGGTCATGGTCCAGTATACCACGCGAAC, the PBM binding z-score was -0.0302.
In turn, CAAACTAGGTCAAAGGTCTAAGTCGAGCCAACCA gave a PBM binding z-score of 0.734.
The sequence CCTACTGGGCCATCAGGTCATAGATATCAACGTT gave a PBM binding z-score of -0.323.
The sequence TCTATTAGTTGGTTAGGGCAACCGAAACAGCGGA showed a PBM binding z-score of 1.35.
In the case of CGTCCAAGGTTAGCAGGTCAGTGAAAGCGACGTG it was -0.45.
With GGTGCTAGGTCAGGTTGGTCAGCTAACGGGTACG, the PBM binding z-score stood at 0.134.
On to TTACCAAGGTGGGCTGAGGTCGTTGATCCAACTC, for which the PBM binding z-score was -0.656.
As for CAAACTAGGTCAAAGGTCATAGTCGAGCCAACCA, the figure is 2.18; as for GCTGTTAGTTGAAAGGGCAACCGAATGATTCTCG, 0.0485.
As for CGAACTAGGTCAGCCAGGACAGTGAATACATTGA, the PBM binding z-score is -0.648.
As for CCTACTGGGCCATCAGGTCATGGATATCAACGTT, the figure is -0.453; as for GGAACGAGGGCATTCGAGTTGATGGCATGGCGAT, -0.896.
In the case of TAGCCTTGGTCAGATCGGGCCAGTATACGCTATA, the PBM binding z-score was -0.904.
Turning to AGAATGAGGTTAAGATCAGGGACACAGAATACAT, the PBM binding z-score was 0.324.
The sequence AGTCAAAGTTCACTAGGTGACGTAAGATTCAGCT registered a PBM binding z-score of 0.835.
On to GCTGCTAGGTCAACTGATGGTCAGTTAAAGCTCG, for which the PBM binding z-score was found to be 0.46.
As for GGCACGAGGGCATTCGAGTTGATAGCATGGCGAT, the PBM binding z-score is -1.26.
In the case of ACTCGGAGGACAAAGGTCAGAGCAACGCCAGTGA it was 0.134.
Regarding ACTCGGAGAACAAAGGTCAGAGCTACGCCAGTGA, the PBM binding z-score was 0.2.
The sequence TAGCCTAGGTCATGGGCCCGTATACCACGCGAAC showed a PBM binding z-score of -0.0336.
As for ATATGTAGATTAAGGGTCATTCAGGTTGGTTCGC, the figure is 1.38; as for CGTCAAAGTTCAACCAAGGTAACGTAAAGCACGC, 1.7; as for GATACAGGGTCAGTTAGAGGCCAGAGTATGGAAA, 0.0768.
ACATGTAGGTTAGCTGGGGTCATTCAGACTAGGC registered a PBM binding z-score of 1.56.
TCTATTAGTTGATTAGGGCAAACGAAACAGCGGA: the PBM binding z-score worked out at 0.369.
With AGTCAAAGTTCAGGACGAGGTAACCTAAAGCACG, the PBM binding z-score stood at 0.245.
In the case of CGTCCAAGGTCAGGGAGGTCAGTGAATGCCGAGT it was 0.00503.
As to GCGACTGGGGCATCAGCAGGTTAACATAACTTAA, the PBM binding z-score was -0.643.
In the case of CCTACTGGGCCAAGGTCATTGATCAGTCAAAGCA, the PBM binding z-score is -0.497.
Consider TAGCCTAGGTCATGCGGGCCAGTCTAGTGTCGGC, for which the PBM binding z-score was -0.0777.
ATCGAAAGGTCGAAGGTGAGTTTACCCACCCGAA returned a PBM binding z-score of 0.226.
With GCAGACAGGTGAAACGTAGGTAACTCAGGGTGGC, the PBM binding z-score is -0.785.
With TCATACAGGTGAAGGTAACTCAGGTACGCAGTCG, the PBM binding z-score is 0.221.
Consider TAGCCTAGGTCATTCAGGGGCCAATATAGAAAGC, for which the PBM binding z-score came to 1.21.
CCTCACGGGTCAAGGTTATAGCACGGGTGGTACG had a PBM binding z-score of -0.33.
Sequence TCGAGTGGGTTAGTCGGGGCATTCAGCCAACATA showed a PBM binding z-score of -0.295.
The sequence CAAACTAGGCCAAAGGTCAAAGTCGAGCCAACCA came in with a PBM binding z-score of 2.08.
For CAAACTAGGGCACCGGAAGGTCAAAGTCCGCATG, the PBM binding z-score was -0.115.
In the case of CTCGAAATGTCGGTTGAGGTGAGTATACGGATAA it was 0.0912.
